# “And” between values parts separate entries of the source, which are not always exact repeats. Identical values can stand only once. The panel holds about 83,000 compounds, 20% with a hit somewhere; the sample as a whole holds those more often.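 Single-concentration screen, 48 h exposure, 96-well plates. Endpoint: percent growth. Below 10 = active.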 Unmarked numbers belong to inactive results. The source made the active and inactive calls.
# Columns and labels:
# Experiment in all cases: NCI-60 one-dose screen, 48 h (100 = growth as untreated, 0 = no growth, -100 = all killed)
# Conditions in all cases: 10 µM
# SR leukemia = system: SR leukemia
# RPMI-8226 leukemia = system: RPMI-8226 leukemia
# OVCAR-8 ovarian = system: OVCAR-8 ovarian
# OVCAR-5 ovarian = system: OVCAR-5 ovarian
# OVCAR-4 ovarian = system: OVCAR-4 ovarian
# SK-OV-3 ovarian = system: SK-OV-3 ovarian
# IGROV1 ovarian = system: IGROV1 ovarian
# OVCAR-3 ovarian = system: OVCAR-3 ovarian
# HS 578T breast = system: HS 578T breast
# NCI/ADR-RES ovarian = system: NCI/ADR-RES ovarian
# T-47D breast = system: T-47D breast
# BT-549 breast = system: BT-549 breast
# MDA-MB-435 melanoma = system: MDA-MB-435 melanoma
# SW-620 colon = system: SW-620 colon
# MCF7 breast = system: MCF7 breast
# HCT-116 colon = system: HCT-116 colon
# HCC-2998 colon = system: HCC-2998 colon
# KM12 colon = system: KM12 colon
# MDA-MB-468 breast = system: MDA-MB-468 breast
SMILES,growth (SR leukemia),growth (RPMI-8226 leukemia),growth (OVCAR-8 ovarian),growth (OVCAR-5 ovarian),growth (OVCAR-4 ovarian),growth (SK-OV-3 ovarian),growth (IGROV1 ovarian),growth (OVCAR-3 ovarian),growth (HS 578T breast),growth (NCI/ADR-RES ovarian),growth (T-47D breast),growth (BT-549 breast),growth (MDA-MB-435 melanoma),growth (SW-620 colon),growth (MCF7 breast),growth (HCT-116 colon),growth (HCC-2998 colon),growth (KM12 colon),growth (MDA-MB-468 breast)
NS(=O)(=O)c1ccc(N=Nc2c(O)n(CC(=O)Nc3ccccc3Br)c3ccccc23)cc1,41.3%,37.3%,18.6%,70.2%,69.4%,41.5%,26.4%,45.7%,45.7%,43.6%,38.1%,0.165% (active),50.6%,44.4%,10.7%,21.4%,39.5%,36.7%,35.8%
CN1CCN(Cc2ccc(NC(=O)c3cncc(C#Cc4cnc5ccc(N[C@@H]6CCOC6)nn45)c3)cc2C(F)(F)F)CC1,-18.5% (active),-24.1% (active),-96.2% (active),-91.6% (active),-66.3% (active),-83.1% (active),-91.6% (active),-90.3% (active),-41% (active),-77.5% (active),-63.2% (active),-71.3% (active),-87.6% (active),-41.9% (active),-88.1% (active),-63.9% (active),-99.7% (active),-90.7% (active),-96.2% (active)
COc1ccc2ncc(C#Cc3cncc(C(=O)Nc4ccc(CN5CCN(C)CC5)c(C(F)(F)F)c4)c3)n2n1,-26.3% (active),-26.3% (active),-49.2% (active),-94.5% (active),-75.2% (active),49.8%,-76.1% (active),-93.2% (active),-2.29% (active),-81.4% (active),61.8%,-75.7% (active),-89.6% (active),-72.4% (active),-71.7% (active),-43.6% (active),-95.8% (active),-95% (active),-91.1% (active)
CCOc1ccc(Nc2nc3ccccc3nc2Nc2ccc(OCC)cc2)cc1,42.2%,18.5%,58.3%,107%,52.7%,108%,55%,22.5%,107%,65%,32.1%,70.7%,52.9%,75.5%,32.9%,17.8%,90.2%,47.4%,25.4%
Cc1ccc(C(=O)N/C(=C2/OCCN2C)[P+](c2ccccc2)(c2ccccc2)c2ccccc2)cc1,79.5%,25.6%,80.5%,96.3%,69.8%,104%,69.9%,54.5%,79.6%,101%,55.3%,86.8%,54.4%,84.1%,56.4%,57.9%,75.1%,55.4%,-13.3% (active)
CCN1CCN(Cc2ccc(C(=O)Nc3cccc(-c4cn(-c5ccc6oc(=O)ccc6c5)nn4)c3)cc2C(F)(F)F)CC1,-51.6% (active),-40.7% (active),-100% (active),-100% (active),-100% (active),25.4%,-100% (active),-100% (active),-21.6% (active),-100% (active),82.9%,-79.2% (active),-100% (active),-100% (active),-100% (active),-100% (active),-100% (active),-100% (active),-82.4% (active)
NS(=O)(=O)c1ccc(NC(=O)CSc2ccc(-c3ccccc3)nn2)c(Br)c1,85.9%,83%,38.3%,90.4%,53.8%,98.7%,93.8%,24.9%,41.1%,81.6%,37.4%,46.3%,94.4%,99.5%,79%,48.7%,77.9%,85.3%,98%
N#Cc1ccc(-c2nn(-c3ccc(C(=O)O)cc3)cc2CNc2cc(Cl)cc(Cl)c2)cc1,36.5%,21.6%,47.6%,84%,65.4%,126%,52.5%,45.7%,50.2%,17.2%,25.9%,-1.57% (active),40.1%,49.2%,27.3%,12.5%,9.16% (active),18.6%,43.4%
CN1C(=O)N(C)C2SC(N/N=C/c3ccccc3)=NC21 (centres undefined),13.6%,97.4%,97.1%,94.4%,94.6%,95.7%,64.5%,25.1%,66.1%,44.6%,69.5%,58.7%,-13.7% (active),38.3%,41%,51.5%,81.9%,46.7%,10% (active)
Nc1nnc(-c2c[nH]c3ncccc23)c(-c2c[nH]c3ccc(Br)cc23)n1,19.1%,38.7%,46.2%,68.2%,55.7%,55.3%,25.7%,52.6%,33.7%,98.6%,22.4%,38.6%,47.2%,54.9%,22.5%,21.9%,74.5%,39.3%,50.4%
CCCn1c(=O)c2[nH]c(-c3ccc(OCc4nc5ccc(C#N)cc5[nH]4)cc3)nc2n(CCC)c1=O,59.5%,68.9%,66.3%,113%,78.9%,85.5%,62.2%,68%,40%,97.1%,35.7%,92.6%,97.5%,80.5%,-48.9% (active),58.2%,95.3%,75.5%,65.9%
O=C1CCC(N2Cc3cc(CC(=O)Nc4ccc(N5CCCCC5)cc4)ccc3C2=O)C(=O)N1 (centres undefined),77.2%,66.4%,20.9%,70.5%,31.1%,61%,31.8%,53.9%,27.4%,25.2%,14.1%,-9.03% (active),70.5%,,59.7%,102%,34.7%,41.1%,-16.4% (active)
O=C(Cc1ccc2c(c1)CN(C1CCC(=O)NC1=O)C2=O)NCCc1ccccc1 (centres undefined),53.5%,45.6%,4.26% (active),37.6%,10.6%,28%,2.99% (active),20.1%,-5.24% (active),28.4%,1.71% (active),-37.2% (active),35%,10.6%,,70.8%,-11.4% (active),6.24% (active),-46.1% (active)
Cc1cccc(NC(=O)CSc2nc3ccc(F)cc3c(=O)n2-c2ccc(Cl)cc2)c1C,61.9%,88.1%,32.5%,90.3%,67.7%,56.8%,53%,93.9%,25.7%,56%,91.5%,32%,83.4%,80.1%,,44.8%,94.5%,88.8%,80.7%
O=c1oc2ccccc2cc1-c1csc(N=Nc2c(O)[nH]c3ccc(Br)cc23)n1,97.1%,99.7%,79.1%,98.9%,87.2%,91.9%,79.5%,89.7%,33.7%,76.2%,89.1%,62.9%,102%,104%,,64.1%,96.3%,99.9%,95.2% and 64.3%
O=c1cc(-c2ccccc2)oc2cc(OCCCNCc3ccccc3)cc(O)c12,-24.8% (active),-26.8% (active),-90.5% (active),75.5%,-16.2% (active),30.1%,9.54% (active),16.2%,-4.99% (active),-77.9% (active),-64.7% (active),46.8%,-44.2% (active),-13.8% (active),,-68.7% (active),-95.8% (active),-38.3% (active),-59.5% (active)
